Bioassay records deposited in PubChem by National Center for Advancing Translational Sciences (NCATS).
AmpC inh no detg: blocks E. coli AmpC beta-lactamase in detergent-free assay; actives 0.52% (n = 330,000); AID 485341; AmpC nitrocefin hydrolysis, absorbance 480 nm, 0.0001% Triton; Potency, µM (titrated, usually from 57.1 µM), inactives show at the top dose activity change, negative = inhibition, hits mostly inhibitors;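 also: plate controls were no compound for no effect and no enzyme for full effect; nearly all actives have a fitted effect of over 20% in size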
Target sequence (P00811 whole entry, looked up): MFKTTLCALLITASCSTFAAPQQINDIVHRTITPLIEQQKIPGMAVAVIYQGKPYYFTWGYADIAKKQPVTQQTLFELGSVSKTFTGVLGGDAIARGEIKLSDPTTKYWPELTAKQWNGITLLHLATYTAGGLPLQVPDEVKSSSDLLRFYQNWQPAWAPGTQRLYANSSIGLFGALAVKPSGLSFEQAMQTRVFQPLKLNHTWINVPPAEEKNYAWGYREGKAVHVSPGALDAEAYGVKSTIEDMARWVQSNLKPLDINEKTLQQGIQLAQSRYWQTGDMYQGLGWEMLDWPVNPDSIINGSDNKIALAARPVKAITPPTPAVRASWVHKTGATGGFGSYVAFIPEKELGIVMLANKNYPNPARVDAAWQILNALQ
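AmpC (5.3 nM in the dispensed reagent) in 20 mM phosphate pH 7.0 with 0.01% (detergent screen) or 0.0001% Triton X-100 was preincubated with compounds for 15 min at room temperature. Nitrocefin was then added from an 800 uM solution, and hydrolysis was followed at 480 nm.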
Giardia FBPA inh-1: Giardia lamblia aldolase inhibition; purified Giardia FBPA; A8B2U2; Potency, µM (titrated, usually from 59.6 µM), inactives show at the top dose activity, negative = inhibition, usual class: inhibitors; actives 0.71% (n = 290,000); also: nearly all actives have a fitted effect of over 55% in size
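40 nM FBPA preincubated 10 min at RT with compound (up to 57.5 uM final), then substrate plus GAPDH/TPI/NAD/arsenate coupling and diaphorase/resazurin added. Fluorescence read after 20 min at RT, 525/598 nm.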
Sm TGR block: blocks Schistosoma mansoni thioredoxin glutathione reductase | Q962Y6 | purified TGR, DTNB reduction, TNB absorbance 405 nm | Potency, µM (top dose mostly 114 µM), for inactives: at the top dose activity change, negative = inhibition, actives largely listed as inhibitors | actives 3% (n = 360,000); also: nearly all actives have a fitted effect of over 60% in size
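First, TGR (20 nM dispensed) and NADPH were mixed with compound. Second, a 15 min room-temperature incubation followed. Third, further NADPH and then DTNB were added to start the reaction. Finally, TNB absorbance was monitored kinetically.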
AmpC detergent: blocks E. coli AmpC beta-lactamase in detergent assay; P00811; AmpC hydrolysis of nitrocefin, absorbance 480 nm, 0.01% Triton; Potency, µM (doses to about 114 µM), for inactives: at the top dose activity change, negative = inhibition, usual class: inhibitors; actives 0.041% (n = 370,000);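 also: 0% = no-compound wells and -100% = no-enzyme wells; nearly all actives have a fitted effect of over 25% in size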
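AmpC (5.3 nM in the dispensed reagent) in 20 mM phosphate pH 7.0 with 0.01% (detergent screen) or 0.0001% Triton X-100 was preincubated with compounds for 15 min at room temperature. Nitrocefin was then added from an 800 uM solution, and hydrolysis was followed at 480 nm.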
RE007 growth inh: less growth of the S. pombe RE007 Vpr strain. S. pombe RE007 Vpr strain, BacTiter-Glo ATP luminescence, 24 h. Potency, µM (titrated, usually from 92.2 µM), inactives show at the highest dose activity change, negative = less growth, usual class: inhibitors. actives 0.21% (n = 360,000); active = well fitted falling curve with a large enough effect; inconclusive = small, poorly fitted or top-dose-only effect; inactive = no such curve, though single readings can be large or run the other way; also: nearly all actives have a fitted effect of over 50% in size
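Fission yeast RE007 carrying one integrated HIV-1 vpr copy, seeded at OD 0.01 in PMG+AL medium with 23 nL pinned compound. Grown 24 h at 30 degrees; viability read by BacTiter-Glo luminescence after 5 min.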
Giardia growth: Giardia lamblia growth inhibition | Giardia lamblia trophozoite growth inhibition | actives 5% (n = 1,500) | shares compounds with Giardia FBPA inh-1 | Potency, µM (doses to about 57.5 µM), for inactives: at the highest dose activity change, negative = inhibition, most hits filed as inhibitors;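 also: trophozoites exposed to compound for 48 h at 37 °C; nearly all actives have a fitted effect of over 70% in size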
Mammalian tox: toxic to mammalian cells in Giardia aldolase counter-screen. shares compounds with Giardia FBPA inh-1. mammalian cell viability counter-screen, qHTS. Potency, µM (highest dose often 57.5 µM), for inactives: at the top dose viability change, negative = toxicity, most hits filed as inhibitors. actives 4% (n = 1,500). AID 2786;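 also: Chinese hamster ovary cells used as mammalian cytotoxicity surrogate; viability measured as cellular ATP by luminescence; compound exposure lasted 48 h before reading; nearly all actives have a fitted effect of over 60% in size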
Giardia FBPA inh-2: confirmation of Giardia fructose-bisphosphate aldolase inhibitors. shares compounds with Giardia FBPA inh-1. purified Giardia aldolase enzyme activity, qHTS. Potency, µM (doses to about 57.5 µM), inactives show at the top dose activity change, negative = inhibition, most hits filed as inhibitors. actives 5% (n = 1,500); also: nearly all actives have a fitted effect of over 45% in size
Rabbit aldolase: selectivity test for Giardia aldolase inhibitors: rabbit aldolase. actives 4% (n = 1,500). Potency, µM (doses to about 57.5 µM), for inactives: at the highest dose activity, negative = inhibition, hits mostly inhibitors. Rabbit muscle FBPA enzyme inhibition, selectivity counter-screen. shares compounds with Giardia FBPA inh-1; also: nearly all actives have a fitted effect of over 60% in size
Target sequence (P00883 whole entry, looked up): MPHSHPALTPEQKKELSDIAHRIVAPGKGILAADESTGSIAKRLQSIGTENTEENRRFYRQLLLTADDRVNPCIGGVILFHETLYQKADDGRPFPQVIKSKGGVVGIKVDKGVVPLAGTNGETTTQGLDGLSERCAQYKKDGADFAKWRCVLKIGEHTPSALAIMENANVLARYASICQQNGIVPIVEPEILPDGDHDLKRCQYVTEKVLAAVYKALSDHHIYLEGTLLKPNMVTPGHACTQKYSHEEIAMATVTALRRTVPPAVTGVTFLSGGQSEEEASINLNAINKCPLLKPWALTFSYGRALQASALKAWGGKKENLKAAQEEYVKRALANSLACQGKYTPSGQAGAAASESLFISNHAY
GAPDH coupling: GAPDH inhibition flagged for Giardia aldolase hits; shares compounds with Giardia FBPA inh-1; GAPDH coupling enzyme counterscreen, biochemical, qHTS; Potency, µM (series often up to 57.5 µM), inactives show at the top dose activity change, negative = inhibition, actives largely listed as inhibitors; actives 6% (n = 1,500); AID 2795; also: nearly all actives have a fitted effect of over 55% in size
* marks the source's active call; other numbers are inactive results; [ ] = remark or other dose. Only some compounds are listed: those with a hit (about 3.4% of all), similar ones and a draw of the others. Unless noted, calls follow the shape of the dose curve; as a rule, active = well fitted curve in the direction sought with a large enough effect; inconclusive = small, poorly fitted or top-dose-only effect, or another doubt; inactive = no such curve, though single readings can be large; an effect the other way counts as inactive or inconclusive. Unless noted, % is scaled to controls: 0 for no effect and ±100 for the full control effect; potency is read from the fitted curve at half-maximal effect.

Nc1ccccc1-c1ccc(Cl)cc1 was read as RE007 growth inh 10.9%.
CCCn1nnc(NC(=S)NC(=O)CC)n1 was read as AmpC inh no detg -13.9%, Giardia FBPA inh-1 5.61µM*, Sm TGR block -8.2%, AmpC detergent 0.2%, RE007 growth inh 5.2%, Giardia growth inconclusive, Mammalian tox -5.4%, Giardia FBPA inh-2 -1.5%, Rabbit aldolase 1.0% and GAPDH coupling 4.2%.
CO/N=C/C(C#N)c1ncc(C(F)(F)F)cc1Cl (centres undefined) was read as AmpC inh no detg -18.0%, Giardia FBPA inh-1 19.9µM*, Sm TGR block inconclusive, AmpC detergent -1.0%, RE007 growth inh 6.3%, Giardia growth inconclusive, Mammalian tox 7.4%, Giardia FBPA inh-2 1.3%, Rabbit aldolase 0.6% and GAPDH coupling -4.4%.
Screening CC(C)C(=O)NC(=S)Nc1nnn(C)n1 returned AmpC inh no detg -22.3%, Giardia FBPA inh-1 3.15µM*, Sm TGR block -0.9%, AmpC detergent -1.2%, RE007 growth inh 2.0%, Giardia growth inconclusive, Mammalian tox 0.1%, Giardia FBPA inh-2 -1.2%, Rabbit aldolase 7.1% and GAPDH coupling 6.4%.
For N#Cc1ccsc1NC(=O)c1ccccn1 the results were AmpC inh no detg -10.4%, Giardia FBPA inh-1 19.9µM*, Sm TGR block 0.0%, AmpC detergent -10.9%, RE007 growth inh -13.3%, Giardia growth 10µM*, Mammalian tox -7.9%, Giardia FBPA inh-2 -10.9%, Rabbit aldolase -2.5% and GAPDH coupling -5.8%.
`COC(=O)CC1C(=O)NCCN1C(=S)NC(=O)c1sc2ccccc2c1Cl` (centres undefined) gave AmpC inh no detg -2.6%[2.29 µM], Giardia FBPA inh-1 15.8µM*, Sm TGR block -25.1%, AmpC detergent inconclusive, RE007 growth inh -5.6%, Giardia growth 13.1%, Mammalian tox 3.4%, Giardia FBPA inh-2 5.1%, Rabbit aldolase 8.1% and GAPDH coupling 11.6%.
Screening Oc1ccc2ccccc2c1N=Nc1ccccc1F returned AmpC inh no detg -18.5%, Giardia FBPA inh-1 inconclusive, Sm TGR block -24.5%, AmpC detergent 3.7% and RE007 growth inh -15.5%.
`COCCCn1c(SCc2cccc(Cl)c2)nc2c(sc3ccccc32)c1=O` gave Sm TGR block -1.6% and AmpC detergent -5.6%.
CC1CCN(c2nc(N(C)c3ccccc3)nc(N)c2[N+](=O)[O-])CC1 was read as AmpC inh no detg -19.0%, Giardia FBPA inh-1 1.1%, Sm TGR block 11.8%, AmpC detergent 7.1% and RE007 growth inh -5.6%.
O=C(CN1CCN(c2ccc(Cl)cc2)CC1)c1ccc2c(c1)OCO2 was read as AmpC inh no detg -4.1%, Sm TGR block inconclusive, AmpC detergent -11.8% and RE007 growth inh -27.3%.
`Cc1ccc(C2/C(=C(\O)c3cnn(-c4ccccc4)c3C)C(=O)C(=O)N2CCN(C)C)o1` (centres undefined) gave AmpC inh no detg -12.0%, Giardia FBPA inh-1 4.5%, Sm TGR block 6.7%, AmpC detergent 5.4% and RE007 growth inh 10.8%.
Screening CCCNC(=O)C(Cc1ccccc1)NS(=O)(=O)c1ccc2c(c1)CCC(=O)N2 (centres undefined) returned AmpC inh no detg -13.3%, Giardia FBPA inh-1 1.2%, Sm TGR block 5.9%, AmpC detergent inconclusive and RE007 growth inh -4.2%.
CCOc1cc(C(=O)NC(=S)Nn2cnnc2)cc(OCC)c1OCC was read as AmpC inh no detg -13.7%, Giardia FBPA inh-1 15.8µM*, Sm TGR block -2.3%, AmpC detergent 3.7%, RE007 growth inh 7.2%, Giardia growth inconclusive, Mammalian tox 3.1%, Giardia FBPA inh-2 2.5%, Rabbit aldolase 14.5% and GAPDH coupling -8.3%.
COc1ccc(-c2nn(-c3ccccc3)cc2CNC[C@H]2O[C@@H](n3ccc(=O)[nH]c3=O)[C@H](O)[C@@H]2O)cc1 was read as RE007 growth inh -9.3%.
For O=C(/C=C/c1ccc(O)cc1)c1ccccc1O the results were Giardia FBPA inh-1 -3.7%.
Screening COc1ccc(OC)c(C2CC(=O)N3CN(c4ccc(C)c(Cl)c4)CSC3=C2C#N)c1 (centres undefined) returned AmpC inh no detg -44.5%, Giardia FBPA inh-1 5µM*, Sm TGR block 20µM*, AmpC detergent inconclusive, RE007 growth inh -7.6%, Giardia growth -7.3%[10.4 µM], Mammalian tox 5.8%, Giardia FBPA inh-2 inconclusive, Rabbit aldolase inconclusive and GAPDH coupling -26.6%.
CC(C)OC(=O)CC1C(=O)NCCN1C(=S)NC(=O)c1ccc(F)cc1 (centres undefined) was read as AmpC inh no detg -9.8%, Giardia FBPA inh-1 15.8µM*, Sm TGR block -15.5%, AmpC detergent 5.1%, RE007 growth inh 6.3%, Giardia growth -18.7%, Mammalian tox -5.1%, Giardia FBPA inh-2 6.8%, Rabbit aldolase 5.4% and GAPDH coupling 8.4%.
Screening O=C(N/N=C/c1ccccn1)c1cc(-c2ccccc2)nc2ccccc12 returned AmpC inh no detg 6.2%, Giardia FBPA inh-1 14.1µM*, Sm TGR block 6.2%, AmpC detergent 1.5%, RE007 growth inh 12.4%, Giardia growth 24.3%, Mammalian tox inconclusive, Giardia FBPA inh-2 10.4%, Rabbit aldolase 6.6% and GAPDH coupling -2.0%.
For COC(=O)C1=C(c2ccc(OC)c(OC)c2)C[C@@H]2CC[C@H]1N2C(=O)NC1CC1 the results were AmpC inh no detg 1.1%, Sm TGR block -0.7%, AmpC detergent 1.6% and RE007 growth inh -8.2%.
